L929 necroptosis: inhibitors of zVAD-triggered necroptosis, primary screen, L929 cells. L929 zVAD necroptosis rescue, ATP luminescence, 24 h; with zVAD 60 µM. viability rescue, % at 10 µM. actives 0.38% (n = 220,000). AID 1377, 2008;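 active = activation, scaled between plate controls, above about 75%, limit read from the data; inactive = activation under that limit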;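 note: 0% = zVAD with DMSO and 100% = DMSO alone without zVAD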
Hsp70 act: Hsp70 transcriptional activators, primary screen, cell-based, HeLa, Hsp70 promoter luciferase, luminescence, 10 µM | HeLa Hsp70 promoter luciferase reporter; scaled: vehicle 0, proteasome-inhibitor control 100% | activation, % at 10 µM | actives 0.04% (n = 200,000) | AID 1203, 2008;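 active = activation above the mean across all tested compounds plus 3 SD, cutoff set per campaign, cut at about 5.5% in these data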;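 note: 100% = MG132 at 30 µM as the positive control and 0% = DMSO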
HSF1 activator: HSF-1 activators, primary screen, NIH3T3-HGL cells, MG132 stress, luminescence, single point; NIH3T3-HGL HSF-1 luciferase reporter, 8 h; 100% = twice DMSO control signal; activation, % at 9 µM; actives 1.7% (n = 300,000);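 active = mean replicate activation of at least 50% with a set share of replicates each reaching 50%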;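 note: 0% = median of the neutral control wells and 100% = twice that signal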
TNF necrop inh: inhibitors of TNF-alpha triggered necroptosis, primary screen, cell-based, Jurkat FADD-/-, single concentration; Jurkat FADD-/- TNF necroptosis rescue, ATP luminescence, 24 h; 0 = TNF only, 100 = no-TNF cells; activation (protection from cell death), % at 10 µM; actives 0.068% (n = 220,000); AID 463075, 2010;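 active = activation, meaning protection from cell death, of at least 50% relative to plate controls; inactive = activation below 50%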;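 note: necroptosis triggered by 40 ng/mL TNF-alpha added together with compound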
zVAD necrop conf: inhibitors of zVAD-triggered necroptosis in L929, confirmation, L929 cells, duplicate runs. activation (protection from necroptosis), % at 10 µM. L929 zVAD-induced necroptosis rescue, ATP luminescence, 24 h. AID 463117, 2010. shares compounds with L929 necroptosis. actives 16% (n = 760);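 active = mean protection from necroptosis of at least 50% over duplicate tests; inactive = mean protection below 50%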;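 note: 0% = cells with zVAD alone and 100% = vehicle cells without zVAD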
The depositor's hits bear a star; / = no result given. A selection: hits, their analogues and other compounds. The true share with any hit is near 1.9%.

SMILES | L929 necroptosis | Hsp70 act | HSF1 activator | TNF necrop inh | zVAD necrop conf
CC(C)(C)NC(=O)Cn1nnc(-c2ccc(S(C)(=O)=O)cc2)n1 | 0 | 0 | 6 | 1 | /
COc1ccc(-c2cc(C(=O)Nc3cc(OC)cc(C(=O)Nc4cccc(C(F)(F)F)c4)c3)[nH]n2)cc1 | 79* | / | 39 | 2 | 3
C(=N\Nc1nc2ccccc2[nH]1)/c1c[nH]c2ccccc12 | 80* | 0 | 309* | 34 | 35
CCNC(=O)c1c(O)c2ccccc2[nH]c1=O | 76* | 0 | -15 | 55* | 2
COc1ccc(NC(=O)Nc2cccc(C(F)(F)F)c2)cn1 | 77* | 0 | 16 | 4 | 4
CCCNC(=O)c1ccc2c(c1)ncn2-c1cc(C)cc(C)c1 | 76* | 0 | 22 | 5 | 2
Cc1[nH]c2ccccc2c1/C=C/C(=O)c1ccccc1 | 1 | 0 | 47 | 3 | /
COc1ccc(C(=O)Cn2nnc(-c3ccccc3-n3cnnn3)n2)cc1 | 1 | 0 | 6 | -3 | /
CC(=O)c1ccc(OCc2cc(C(=O)N(C)C3CCOC3)no2)cc1 (centres undefined) | / | / | -7 | / | /
Cc1ccc(-c2nc(Nc3ccccc3)n[nH]2)cc1 | 77* | 0 | / | 12 | 77*
Cc1cc(C(=O)O)ccc1-n1c(C)cc(/C=C(/C#N)C(=O)Nc2ccccc2)c1C | -1 | 0 | 5 | 0 | /
CCOC(=O)N1CCN(S(=O)(=O)c2ccc(OC)c(C(=O)N3CCCCC3)c2)CC1 | / | / | 2 | / | /
Cc1ccc(C)c(N(CC(=O)NC2CCCC2)S(=O)(=O)c2ccccc2)c1 | / | / | 8 | / | /
Cc1cc(C)c2nc(NC(=O)[C@@H](NC(=O)c3cccc(S(=O)(=O)N4CCOCC4)c3)C(C)C)sc2c1 | 3 | 0 | 7 | 3 | /
Cc1ccc(NC(=O)Nc2cnccn2)cc1Cl | 80* | 0 | 11 | 2 | 2
CC(C)c1ccc(NC(=O)c2sccc2-n2cccc2)cc1 | 84* | 0 | 29 | 3 | 25
CC(=O)c1c(C)[nH]c(C(=O)OCC(=O)NCCc2ccc(F)cc2)c1C | 1 | 0 | 11 | -3 | /
CCOc1ccccc1NC(=O)Nc1ccccn1 | 79* | / | 4 | -1 | 3
O=S(=O)(CC(CN1CCCC1)N1CCCC1)c1ccc2ccccc2c1 (centres undefined) | 82* | 0 | 34 | -11 | 46
O=C(Nc1ccc(N2CCOCC2)cc1)c1cc2c(s1)CCCCC2 | 75* | 0 | -9 | 3 | 5
COC(=O)c1c(C)[nH]c(C(=O)OCc2ccc(F)cc2)c1C | 79* | 1 | 40 | 1 | 3
CC(=O)Nc1ccc(C(=O)CSc2ncn(-c3ccccc3)n2)cc1 | 80* | 0 | 9 | -5 | 1
O=C(Oc1ccc(-c2cnc3ccccc3n2)cc1)c1cccc([N+](=O)[O-])c1 | 94* | 0 | 11 | -4 | 2
COCCNC(=O)c1cc(Sc2nnc(C)s2)nc2ccccc12 | 75* | / | -2 | 4 | 8
CN(C)C(=O)c1nc2ccccc2s1 | 0 | 0 | -22 | 0 | /
SMILES | L929 necroptosis | Hsp70 act | HSF1 activator | TNF necrop inh | zVAD necrop conf
Cc1nnsc1SCCNC(=O)Nc1ccc(Cl)cc1 | 79* | 0 | 18 | 3 | 5
COc1ccc(NC(=O)Nc2ccc(Cc3ccncc3)cc2)cc1OC | 82* | 0 | 4 | 0 | 37
Oc1ccc(/C=N/Nc2ccc(C(F)(F)F)cn2)cc1 | 83* | 0 | 86* | 38 | 63*
COc1cc(C(=O)N2CCN(S(=O)(=O)c3cccc(F)c3)CC2)ccc1OCC(=O)N1CCOCC1 | / | / | -8 | / | /
c1cc(-c2cccs2)nc(-c2cccs2)c1 | 1 | 0 | 21 | 0 | /
CCCCN(CC)CCCNC(=O)c1cc2c(=O)n(C)c3ccccc3c2n1C | 80* | 0 | -1 | -1 | 34
O=C(C1=NNCC1c1ccc(Cl)cc1)C1CO1 (centres undefined) | 89* | 0 | 5 | 57* | 94*
CCOC(=O)C1=C(COC(=O)/C=C/c2cccc(OC)c2)NC(=O)NC1C (centres undefined) | / | / | 29 | / | /
O=C(N/N=C/c1cccc(OC(=O)c2ccco2)c1)c1ccc(F)cc1 | 1 | 0 | 49 | 0 | /
CCN(CC(=O)Nc1c(F)cccc1F)C(=O)CCNC(=O)c1ccc([N+](=O)[O-])cc1 | / | / | -2 | / | /

Compound activity: PubChem, several laboratories
